This passage reports outcome and AC50 results from PubChem BioAssay (EPA / NIEHS).

Read-out in test [1]: Tissue Factor, F3 (gene 2152)
The test can be described thus: BSK_CASM3C_TissueFactor: BioMAP Diversity Plus: CASM3C Assay for Tissue Factor Biomarker Activity (AID 2283052).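 Note: cell surface tissue factor protein level read by ELISA.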 The note with it: primary human coronary artery smooth muscle cells; actives raise or lower the signal.

Read-out in test [2]: Interferon-gamma inducible Protein 10 (IP10), CXCL10 (gene 3627)
The test can be described thus: BSK_hDFCGF_IP10: BioMAP Diversity Plus: hDFCGF Assay for Interferon-gamma inducible Protein 10 (IP10) Biomarker Activity (AID 2283053). The note with it: primary human foreskin fibroblasts; actives raise or lower the signal. The method in brief: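 Cells: human dermal foreskin fibroblasts. Exposure: 24 h post-dosing. Detection: IP-10 ELISA, with values expressed against DMSO controls and fitted in both directions.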

Read-out in test [3]: Urokinase-type plasminogen activator receptor (uPAR), PLAUR (gene 5329)
The experiment in a line: BSK_CASM3C_uPAR: BioMAP Diversity Plus: CASM3C Assay for Urokinase-type plasminogen activator receptor (uPAR) Biomarker Activity (AID 2283054).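 Note: cell-surface uPAR protein level quantified by ELISA.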 To be noted: primary human coronary artery smooth muscle cells; actives raise or lower the signal.

Read-out in test [4]: Vascular cell adhesion molecule 1 (VCAM1), VCAM1 (gene 7412)
The test can be described thus: BSK_CASM3C_VCAM1: BioMAP Diversity Plus: CASM3C Assay for Vascular cell adhesion molecule 1 (VCAM1) Biomarker Activity (AID 2283055).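 Note: VCAM-1 protein level quantified by ELISA on the cells.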 The note with it: primary human coronary artery smooth muscle cells; actives raise or lower the signal.

Read-out in test [5]: Collagen III, COL3A1 (gene 1281)
The test can be described thus: BSK_hDFCGF_CollagenIII: BioMAP Diversity Plus: hDFCGF Assay for Collagen III Biomarker Activity (AID 2283056). To be noted: primary human foreskin fibroblasts; actives raise or lower the signal. The method in brief: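 Human foreskin primary fibroblasts were exposed to test chemicals for 24 h, after which collagen III was quantified by ELISA. Activity was fitted bidirectionally against DMSO as negative control and baseline.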

Read-out in test [6]: Epidermal growth factor receptor (EGFR), EGFR (gene 1956)
The test can be described thus: BSK_hDFCGF_EGFR: BioMAP Diversity Plus: hDFCGF Assay for Epidermal growth factor receptor (EGFR) Biomarker Activity (AID 2283057). To be noted: primary human foreskin fibroblasts; actives raise or lower the signal. An outline of the steps: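 Dosing human primary skin fibroblasts, then measuring surface EGFR by ELISA at 24 h, gives the endpoint; gains and losses relative to DMSO were fitted in both directions.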

Read-out in test [7]: Interleukin-8 (IL8), CXCL8 (gene 3576)
The test can be described thus: BSK_hDFCGF_IL8: BioMAP Diversity Plus: hDFCGF Assay for Interleukin-8 (IL8) Biomarker Activity (AID 2283058). To be noted: primary human foreskin fibroblasts; actives raise or lower the signal. The method in brief:
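hDFCGF human dermal fibroblasts; 24 h chemical exposure; IL-8 by ELISA; bidirectional curve fit vs DMSO baseline; gain or loss of signal scored.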

A short description of test [8]: BSK_hDFCGF_Proliferation: Cell Proliferation Assessment in the BioMAP Diversity Plus: hDFCGF Assay (AID 2283059).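 Note: curves fitted for both rise and fall of signal versus DMSO baseline.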 The note with it: primary human foreskin fibroblasts. An outline of the steps: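 This proliferation readout used SRB total-protein staining of human foreskin fibroblasts […], normalized to DMSO with bidirectional curve fitting.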
Read-out in test [9]: Macrophage colony-stimulating factor (MCSF), CSF1 (gene 1435)
The experiment in a line: BSK_hDFCGF_MCSF: BioMAP Diversity Plus: hDFCGF Assay for Macrophage colony-stimulating factor (MCSF) Biomarker Activity (AID 2283060). The note with it: primary human foreskin fibroblasts; actives raise or lower the signal. An outline of the steps: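 Human foreskin primary fibroblasts were treated with test chemical for 24 h, and M-CSF was then measured by ELISA. Data were fitted bidirectionally against DMSO as the negative control and activity baseline.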

Test [10] can be described thus: BSK_hDFCGF_SRB: Viability Assessment in the BioMAP Diversity Plus: hDFCGF Assay (AID 2283061).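 Note: cells exposed to compound for 24 h before the read.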 To be noted: primary human foreskin fibroblasts. The method in brief: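 Human foreskin primary fibroblasts were treated with compound and assessed 24 h after dosing. Total protein was measured by sulforhodamine B staining (0.1% SRB after 10% TCA fixation, 560 nm read) as a cytotoxicity marker, with bidirectional fitting against DMSO baseline.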

SMILES strings stand for the structures. Calls of active or inactive are those of the source. Rule for the calls: active = hit-call score of the fitted dose curve at least 0.9, where 1 is the maximum; inactive = score below 0.9.

`CC(C)N(Cc1ccccc1)C(=O)C(C)(C)C`: the result in test [1], in test [2], in [3], in test [4], in [5] and in test [6] was inactive. Moreover, the result in test [7], in [8], in test [9] and in test [10] was inactive.

For the molecule `ClC1=C(Cl)[C@]2(Cl)[C@H]3[C@H]([C@@H]4C=C[C@H]3C4)[C@@]1(Cl)C2(Cl)Cl`, the outcome in [1] and in test [6] was inactive. The concentration at half-maximal activity (AC50) (usually the concentration giving half of the maximal activity seen) in test [2] is 19.3 µM (active); in test [3], 32 µM (active); in [4], 38.9 µM (active); in [5], 13.7 µM (active); in [7] it was 31.3 µM (active); in test [8], 5.71 µM (active). For the same molecule, the half-maximal activity concentration (AC50) in test [9] was 16.3 µM (active); in [10] it was 10.3 µM (active).

For the molecule `CCOc1cccc(C2(N3CCN(c4ccccc4)CC3)CCC(C)CC2)c1` (stereo unspecified), the outcome in test [1], in test [2], in [3], in [4], in [5] and in test [6] was inactive. In addition, the outcome in test [7], in test [8], in test [9] and in [10] was inactive.

For the molecule `CC(C)(OOC(C)(C)c1ccccc1)c1ccccc1`, the AC50 was 20 µM (active) in test [1]; 37.9 µM (active) in [2]; 12.8 µM (active) in test [5]; 36.2 µM (active) in [7]; 14.9 µM (active) in test [8]; 29.1 µM (active) in [10]. Moreover, the outcome in test [3], in test [4], in test [6] and in test [9] was inactive.

Consider `COP(=S)(OC)SCN1C(=O)c2ccccc2C1=O`, for which the outcome in test [1], in [2], in [3], in test [4], in [5] and in test [6] was inactive. Also, the result in test [7], in [8], in test [9] and in test [10] was inactive.

For the molecule `O=C(Oc1ccc(Br)cc1)N1CCN2CCC1CC2`, the result in test [1], in test [2], in [3], in test [4], in [5] and in test [6] was inactive. In addition, the result in [7], in test [8], in [9] and in [10] was inactive.

For `Cn1cc(-c2ccccc2)c(=O)c(-c2cccc(C(F)(F)F)c2)c1`, the result in test [1], in [2], in test [4], in test [5], in [6] and in test [7] was inactive. The outcome in [8], in test [9] and in test [10] was inactive. For the same molecule, the AC50 in test [3] was 5.18 µM (active).

With `[O-][Cl+]O`, the outcome in test [1], in test [2], in test [3], in [4], in [5] and in test [6] was inactive. Besides, the outcome in [7], in test [8], in [9] and in [10] was inactive.

On to `c1ccc2c(c1)-c1cccc3cccc-2c13`, for which the outcome in test [1], in test [2], in test [3], in test [4], in [6] and in test [7] was inactive. Moreover, the result in test [9] and in test [10] was inactive. Moreover, the AC50 in [8] was 23.7 µM (active).

On to `CN(C)C(=O)Nc1ccc(Cl)cc1`, for which the outcome in [1], in test [2], in test [3], in test [4], in [5] and in test [6] was inactive. Further, the result in test [7], in [8], in test [9] and in test [10] was inactive.

In the case of `Nc1cc(Cl)cc(C(=O)O)c1Cl`, the result in [1], in test [2], in test [3], in [4], in test [5] and in test [6] was inactive. In addition, the outcome in test [7], in test [8], in test [9] and in test [10] was inactive.

With `CC(C)COC(=O)c1ccccc1C(=O)OCC(C)C`, the result in test [1], in test [3], in [4], in test [6], in test [7] and in test [8] was inactive. Further, in test [10], the result was inactive. Besides, the AC50 in test [2] is 30.3 µM (active); in [5] it was 23.9 µM (active); in test [9], 14.4 µM (active).

Take `c1ccc(N=Nc2ccccc2)cc1`: the outcome in test [1], in test [2], in test [3], in test [4], in test [5] and in test [6] was inactive. In addition, the outcome in test [7], in test [8], in [9] and in test [10] was inactive.

As to `C=CCc1ccc2c(c1)OCO2`, the result in test [1], in [2], in test [3], in [4], in [5] and in test [6] was inactive. The outcome in test [7], in test [8], in [9] and in [10] was inactive.

For `Cc1cccc(N)c1N`, the result in test [1], in test [2], in [3], in test [6], in [7] and in test [8] was inactive. The outcome in test [10] was inactive. The AC50 was 13.8 µM (active) in test [4] and 0.853 µM (active) in [9].

Take `OCCCl`: the outcome in test [1], in test [2], in test [3], in test [4], in test [5] and in test [6] was inactive. For the same molecule, the result in test [7], in test [8], in [9] and in test [10] was inactive.

For `Cc1ccc(N=C=O)cc1N=C=O`, the outcome in test [1], in test [2], in test [3], in test [4], in test [6] and in test [7] was inactive. Also, the result in test [8], in test [9] and in test [10] was inactive.

On to `Clc1ccc(Cl)c(Cl)c1`, for which the outcome in test [1], in [2], in [3], in test [4], in test [6] and in test [7] was inactive. Moreover, the outcome in test [8], in test [9] and in test [10] was inactive.

Turning to `CC(C)(O)c1cnn2c(-c3ccc(F)c(-c4c(F)cccc4C#N)c3)cnc2n1`, the result in test [1], in test [2], in test [3], in test [4], in [6] and in test [7] was inactive. The result in test [8], in [9] and in test [10] was inactive. Moreover, the half-maximal activity concentration (AC50) in test [5] is 5.96 µM (active).

Consider `Oc1ccc2ccc3cccc4ccc1c2c34`, for which the outcome in test [1], in test [4], in test [6] and in [7] was inactive. Further, the half-maximal activity concentration (AC50) was 10.3 µM (active) in [2]; 27 µM (active) in [3]; 14.6 µM (active) in [5]; 3.17 µM (active) in test [8]; 10.4 µM (active) in test [9]; 20 µM (active) in [10].
